Results on 8 sequences are retold here after publication PMC8384837, “Expanding the binding specificity for RNA recognition by a PUF domain”.

What all share (assay): yeast three-hybrid, YBZ-1, SC-Leu-His + 0.5 mM 3-AT, 4 days
Settings in all cases: tags: N-Gal4 AD-HA kept; label: inside an RPR1-promoter hybrid RNA with tandem MS2 sites; ssRNA

One experiment addresses PUM1 PUF domain R8-RHD (Homo sapiens, UniProt Q14671 828-1176, N1122R;Y1123H;Q1126D). An outline of the steps: (§1)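 Pumilio-1 PUF domain libraries, randomized at the three base-contacting residues of each repeat, were co-expressed with matching RNA elements from a centromeric plasmid in strain YBZ-1, which carries a LexA–MS2 coat fusion and a HIS3 reporter. Transformants grew for four days on SC-Leu (input) or on SC-Leu-His + 0.5 mM 3-AT (selection), and the repeat regions were PCR-amplified and Illumina-sequenced. The interaction score is the log change in variant frequency from input to selection. That logarithm is base 2, with a pseudocount of 1 where a variant was absent.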

The next experiment concerns the target PUM1 PUF domain R7-GSV (Homo sapiens, UniProt Q14671 828-1176, S1079G;N1080S;E1083V). The gist of the method: as §1
The target of a further experiment is PUM1 PUF domain R7-QPG (Homo sapiens, UniProt Q14671 828-1176, S1079Q;N1080P;E1083G). The gist of the method: as §1
The target in a further experiment is PUM1 PUF domain R4-EFD (Homo sapiens, UniProt Q14671 828-1176, N971E;H972F;Q975D). An outline of the steps:
as §1

A further experiment deals with PUM1 PUF domain R2-AKP (Homo sapiens, UniProt Q14671 828-1176, N899A;Y900K;Q903P). The gist of the method: as §1
A further experiment concerns the target PUM1 PUF domain R4-GQS (Homo sapiens, UniProt Q14671 828-1176, N971G;H972Q;Q975S). An outline of the steps: as §1
The target of another experiment is PUM1 PUF domain R5-GLR (Homo sapiens, UniProt Q14671 828-1176, C1007G;R1008L;Q1011R). An outline of the steps: as §1
The target of another experiment is PUM1 PUF domain R3-KSR (Homo sapiens, UniProt Q14671 828-1176, C935K;R936S;Q939R). The gist of the method:
as §1

The target of another experiment is PUM1 PUF domain R5-KRY (Homo sapiens, UniProt Q14671 828-1176, C1007K;Q1011Y). The gist of the method: as §1
Another experiment has as its target PUM1 PUF domain R5-RLT (Homo sapiens, UniProt Q14671 828-1176, C1007R;R1008L;Q1011T). The gist of the method: as §1

Take “GGCUAGAACUAGUGGAUCCCCCGGCGCCCGGCGGCUCGAGCCCGGGUAAGCGUAAAUAGUCUGCAUGCCGCCGGGCGCCAUGCCUGCAGGUCGACUCUAGAAAACAUG”: in the experiment with PUM1 PUF domain R8-RHD, the binding signal was 5.28 log2 enrichment (interaction score).

Consider “GGCUAGAACUAGUGGAUCCCCCGGCGCCCGGCGGCUCGAGCCCGGGUAAGUUUAAAUAGUCUGCAUGCCGCCGGGCGCCAUGCCUGCAGGUCGACUCUAGAAAACAUG”, for which the binding signal is 2.83 log2 enrichment (interaction score) with PUM1 PUF domain R7-GSV and 4.67 log2 enrichment (interaction score) in the experiment with PUM1 PUF domain R7-QPG.

“GGCUAGAACUAGUGGAUCCCCCGGCGCCCGGCGGCUCGAGCCCGGGUAAGUGUACAUAGUCUGCAUGCCGCCGGGCGCCAUGCCUGCAGGUCGACUCUAGAAAACAUG”: the binding signal in the experiment with PUM1 PUF domain R4-EFD is 2.47 log2 enrichment (interaction score).

As for “GGCUAGAACUAGUGGAUCCCCCGGCGCCCGGCGGCUCGAGCCCGGGUAAGUGUAAAGAGUCUGCAUGCCGCCGGGCGCCAUGCCUGCAGGUCGACUCUAGAAAACAUG”, the binding signal with PUM1 PUF domain R2-AKP was 3.58 log2 enrichment (interaction score).

Turning to “GGCUAGAACUAGUGGAUCCCCCGGCGCCCGGCGGCUCGAGCCCGGGUAAGUGUAAAUAGUCUGCAUGCCGCCGGGCGCCAUGCCUGCAGGUCGACUCUAGAAAACAUG”, the binding signal was 2.47 log2 enrichment (interaction score) in the experiment with PUM1 PUF domain R4-GQS, 1.61 log2 enrichment (interaction score) in the experiment with PUM1 PUF domain R5-GLR and 2.17 log2 enrichment (interaction score) with PUM1 PUF domain R4-EFD.

“GGCUAGAACUAGUGGAUCCCCCGGCGCCCGGCGGCUCGAGCCCGGGUAAGUGUAAGUAGUCUGCAUGCCGCCGGGCGCCAUGCCUGCAGGUCGACUCUAGAAAACAUG”: the binding signal in the experiment with PUM1 PUF domain R3-KSR is 1.19 log2 enrichment (interaction score).

“GGCUAGAACUAGUGGAUCCCCCGGCGCCCGGCGGCUCGAGCCCGGGUAAGUGUAAUUAGUCUGCAUGCCGCCGGGCGCCAUGCCUGCAGGUCGACUCUAGAAAACAUG”: the binding signal with PUM1 PUF domain R3-KSR was 4.1 log2 enrichment (interaction score).

Consider “GGCUAGAACUAGUGGAUCCCCCGGCGCCCGGCGGCUCGAGCCCGGGUAAGUGUCAAUAGUCUGCAUGCCGCCGGGCGCCAUGCCUGCAGGUCGACUCUAGAAAACAUG”, for which the binding signal with PUM1 PUF domain R5-KRY is 4.04 log2 enrichment (interaction score); with PUM1 PUF domain R5-GLR, 2.62 log2 enrichment (interaction score); in the experiment with PUM1 PUF domain R5-RLT, 2.62 log2 enrichment (interaction score).
